Assay [1] is described as follows: NCI Yeast Anticancer Drug Screen. Data for the rad50 strain (AID 155).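 Note: 0% = growth of vehicle-only cultures of the same strain.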 The following applies: S. cerevisiae rad50 strain growth inhibition; at 50.0 µM; hits give high values. The method, boiled down: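 Compounds were tested on a yeast strain with an engineered DNA damage repair alteration; the reported value is growth inhibition normalised to vehicle treatment.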

The nature of assay [2]: NCI Yeast Anticancer Drug Screen. Data for the mec2-1 strain (AID 157). The note with it: S. cerevisiae mec2-1 strain, at 50.0 µM, hits give high values. The method, boiled down: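 Strain: mec2-1 (DNA repair/cell cycle alteration). Compound exposure, then growth measured; inhibition expressed relative to vehicle.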
Assay [3] is described as follows: NCI Yeast Anticancer Drug Screen. Data for the sgs1 mgt1 strain (AID 161).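 Note: 0% = growth of cultures given vehicle only.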 The following applies: S. cerevisiae sgs1 mgt1 strain, at 50.0 µM, hits give high values. In a few lines:
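Read-out: growth inhibition vs vehicle controls. Cells: mutant yeast strain deficient in DNA damage repair.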

Assay [4] can be described thus: NCI Yeast Anticancer Drug Screen. Data for the cln2 rad14 strain (AID 165).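 Note: 0% = growth equal to vehicle treated cultures.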 The following applies: S. cerevisiae cln2 rad14 strain, at 50.0 µM, hits give high values. The method, boiled down:
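Compounds are applied to the cln2 rad14 yeast strain, and growth is then compared with that of vehicle-treated cultures to give inhibition.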

A short description of assay [5]: NCI Yeast Anticancer Drug Screen. Data for the bub3 strain (AID 167). The note with it: S. cerevisiae bub3 mutant strain, at 50.0 µM, hits give high values. In a few lines: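 Growth of a checkpoint-deficient yeast mutant is measured after compound exposure. Values represent inhibition relative to vehicle.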

This is part of a sample that, as a whole, favours compounds with a hit. Of some 79,000 tested, about 15% had one in any assay. Values without a mark were called inactive. Active and inactive are the calls of the source. Cut-off read from the data, not from the text of the source: active = growth inhibition above about 70%; inactive = the rest. Where a SMILES comes first, the peptide text is derived from it. [ ]: non-standard residue; d: D form. The star is where a group is joined. ξ: configuration not given here. Cbz = O=C(OCc1ccccc1)*; Nva = CCC[CH](N)C(=O)O; ξM = CSCCC(N)C(=O)O

As to `O=C1NC(=O)N(C(F)(F)F)C(F)(F)N1C(F)(F)F`, the growth inhibition in assay [1] was 1.25%; in assay [2], 4.55%; in assay [3], 3.75%; in assay [4], 30.9%; in assay [5] it was 5.8%.

On to `Cc1n(C)c(=O)c2ccccc2[n+]1C`, for which the growth inhibition in assay [1] is 5.35%; in assay [2], 5.75%; in assay [3], -7%; in assay [4] it was -3.3%; in assay [5], 1.95%.

Consider `NC1=NC(c2ccc(Cl)cc2)N(c2ccc(S(N)(=O)=O)cc2)C(N)=N1` (stereo not given), for which the growth inhibition in assay [1] was 9.05%; in assay [2], -4.35%; in assay [3], -24.5%; in assay [4], -21.9%; in assay [5], -11.3%.

For `O=C(O)CCBr`, the growth inhibition in assay [1] was 8.1%; in assay [2], -10.1%; in assay [3] it was 44.5%; in assay [4], 0%; in assay [5] it was 6.5%.

For `CCN(CC(=O)NC(=O)c1ccccc1)c1ccccc1`, the growth inhibition in assay [1] is -1.75%; in assay [2], -14%; in assay [3], -4.75%; in assay [4] it was -34.5%; in assay [5], 5.5%.

Turning to `C(/C=N/NC1=NCCCN1)=N\NC1=NCCCN1`, the growth inhibition in assay [1] was -3.5%; in assay [2], -15.2%; in assay [3], -14.6%; in assay [4] it was 10.9%; in assay [5] it was -33.1%.

As for `CSCCC(NC(=O)CNC(=O)CNC(=O)OCc1ccccc1)C(=O)O` (stereo not drawn) (Cbz-Gly-Gly-[ξM]-OH), the growth inhibition in assay [1] is 96.5% (active); in assay [2] it was 98.7% (active); in assay [3], 92.5% (active); in assay [4], 98.4% (active); in assay [5], 99% (active).

In the case of `CCCC(NC(=O)OCc1ccccc1)C(=O)NC(CO)C(=O)O` (stereo not given) (Cbz-[Nva]-Ser-OH; configuration not given here), the growth inhibition in assay [1] was 24.6%; in assay [2], 4.15%; in assay [3] it was 9.05%; in assay [4], 26.6%; in assay [5], 8.25%.

Turning to `CN(C)/N=N/c1nc2c(c(=O)n(C)c(=O)n2C)n1CC(O)CO` (stereo not given), the growth inhibition in assay [1] was 11.4%; in assay [2] it was 29%; in assay [3] it was 22.1%; in assay [4] it was -2.85%; in assay [5], 2%.

Take `O=C(O)c1ccc(OCC(=O)c2ccccc2)cc1`: the growth inhibition in assay [1] was 6.35%; in assay [2], 16.9%; in assay [3], -5.6%; in assay [4] it was -6.65%; in assay [5], 36.1%.

With `OCC1OC(n2c(SCc3ccccc3)nc3ccccc32)C(O)C1O` (stereo not given), the growth inhibition was -3.5% in assay [1]; 1.45% in assay [2]; -9.1% in assay [3]; -11.9% in assay [4]; 6.4% in assay [5].

As to `CC(=O)C1CCC2C3CC=C4CC(O)C=CC4(C)C3CCC12C` (stereo not given), the growth inhibition is 7.6% in assay [1]; 22.1% in assay [2]; 11.2% in assay [3]; -1.65% in assay [4]; 5.1% in assay [5].

For the molecule `O=C1CNC(=O)N1c1ccccc1`, the growth inhibition in assay [1] is 7.35%; in assay [2] it was 5.75%; in assay [3], 4.4%; in assay [4], -9.2%; in assay [5], 5.65%.

Consider `O=S(=O)(CS(=O)(=O)c1ccc(Br)cc1)c1ccc(Br)cc1`, for which the growth inhibition was 1.4% in assay [1]; 33.1% in assay [2]; -14.6% in assay [3]; 20.8% in assay [4]; 4.6% in assay [5].

Consider `NC(=O)c1cn2ccccc2c1[N+](=O)[O-]`, for which the growth inhibition in assay [1] is 8.25%; in assay [2], 27.6%; in assay [3], 3.35%; in assay [4] it was -20.2%; in assay [5], 2.8%.

As for `CN(C(=O)c1ccccc1)C1CCCC(=O)CC1` (stereo not given), the growth inhibition in assay [1] was -2.35%; in assay [2], -10%; in assay [3] it was 8.25%; in assay [4] it was 9.95%; in assay [5], -13.6%.

For `COc1ccc(-c2c3c(n(C4OC(COC(C)=O)C(OC(C)=O)C(OC(C)=O)C4OC(C)=O)c(=S)c2C#N)CCC3)cc1` (stereo not given), the growth inhibition in assay [1] was 28.8%; in assay [2], 35%; in assay [3] it was 43.3%; in assay [4] it was 32%; in assay [5], 46.8%.

With `CC1COC(c2ccc(Cl)cc2Cl)O1` (stereo not given), the growth inhibition in assay [1] is 8.35%; in assay [2] it was -2.4%; in assay [3], -1.1%; in assay [4], 1.25%; in assay [5], 2.75%.

In the case of `O=C(Oc1ccccc1)c1ccc(C(=O)Oc2ccccc2)cc1`, the growth inhibition in assay [1] is 9%; in assay [2], 28.7%; in assay [3] it was 15.8%; in assay [4], 3.9%; in assay [5], 43.1%.

On to `COC1/C=C\OC2(C)Oc3c(C)c(O)c4c(O)c(c5[nH]cnc5c4c3C2=O)NC(=O)/C(C)=C\C=C\C(C)C(O)C(C)C(O)C(C)C(OC(C)=O)C1C` (stereo not given), for which the growth inhibition in assay [1] is 12.1%; in assay [2], 3.8%; in assay [3] it was 24%; in assay [4] it was 28.2%; in assay [5] it was 17.1%.

On to `CCOC(=O)C1=C(C)N(Cc2ccccc2)C2(O)C1=CC(=O)C(Cl)=C2Cl` (stereo not given), for which the growth inhibition is 72.8% (active) in assay [1]; 45.5% in assay [2]; 46.8% in assay [3]; 54.9% in assay [4]; 49.5% in assay [5].

With `Cc1c(NC(=O)Nc2c(Cl)cccc2Cl)c(=O)n(-c2ccccc2)n1C`, the growth inhibition in assay [1] is -42.8%; in assay [2], -36.3%; in assay [3] it was -15.5%; in assay [4], -10.2%; in assay [5] it was -29.9%.

For the molecule `NC(CCCOS(=O)(=O)O)Cc1ccc2ccccc2c1` (stereo not given), the growth inhibition in assay [1] is -10.6%; in assay [2], 9.35%; in assay [3], 16.6%; in assay [4], 10.2%; in assay [5] it was 3.55%.

On to `c1ccc(C2(c3ccccc3)SC2(c2ccccc2)c2ccccc2)cc1`, for which the growth inhibition in assay [1] is -13.9%; in assay [2], -7.75%; in assay [3], -11.1%; in assay [4], -24.1%; in assay [5], 2.15%.
